Anthrax LF prot = blocks Bacillus anthracis lethal factor protease | inhibition, % at 10 µM | 360,000 tested, 0.12% active | P15917 | multiplex microsphere protease cleavage assay, LF; note: plate controls were buffer without enzyme for full effect and enzyme alone for no effect
Target sequence (P15917 whole entry, looked up): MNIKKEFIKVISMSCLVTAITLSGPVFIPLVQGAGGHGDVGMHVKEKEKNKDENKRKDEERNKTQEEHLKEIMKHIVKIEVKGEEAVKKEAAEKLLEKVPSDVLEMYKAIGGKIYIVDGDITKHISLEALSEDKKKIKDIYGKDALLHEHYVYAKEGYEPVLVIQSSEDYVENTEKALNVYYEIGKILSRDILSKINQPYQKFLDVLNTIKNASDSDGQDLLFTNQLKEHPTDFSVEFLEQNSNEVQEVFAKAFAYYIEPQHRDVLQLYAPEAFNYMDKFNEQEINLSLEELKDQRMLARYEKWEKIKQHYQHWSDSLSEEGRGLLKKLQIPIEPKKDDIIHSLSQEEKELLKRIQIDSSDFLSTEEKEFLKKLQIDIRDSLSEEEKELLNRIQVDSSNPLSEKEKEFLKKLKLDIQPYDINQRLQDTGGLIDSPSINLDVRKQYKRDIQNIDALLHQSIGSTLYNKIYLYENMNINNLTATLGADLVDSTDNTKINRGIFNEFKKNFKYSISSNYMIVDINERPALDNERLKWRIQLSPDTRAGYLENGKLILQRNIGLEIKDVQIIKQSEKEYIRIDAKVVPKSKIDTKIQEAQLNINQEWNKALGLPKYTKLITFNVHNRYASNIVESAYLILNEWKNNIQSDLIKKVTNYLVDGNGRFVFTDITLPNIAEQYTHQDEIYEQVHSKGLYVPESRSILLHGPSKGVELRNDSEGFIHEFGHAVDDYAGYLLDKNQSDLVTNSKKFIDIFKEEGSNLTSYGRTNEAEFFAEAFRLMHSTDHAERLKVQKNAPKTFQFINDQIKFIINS
BoNT F protease = inhibitors of Botulinum neurotoxin F light chain protease; Multiplex microsphere protease cleavage assay, flow cytometry; inhibition, % at 10 µM; 360,000 tested, 0.22% active; AID 588497; in the data active = inhibition above about 35%, passing the limit was not always enough; inconclusive = no clear call, values can overlap the other calls; note: plate controls were buffer without enzyme for full effect and enzyme alone for no effect
BoNT-A LC inh2 = blocks Botulinum neurotoxin A light chain protease | AID 588499 | inhibition, % at 10 µM | multiplex microsphere protease substrate cleavage, flow cytometry | 360,000 tested, 0.17% active; note: plate controls were buffer without enzyme for full effect and enzyme alone for no effect
Autofluor counter = compound fluorescence in toxin protease inhibitor counterscreen. AID 624483. fluorescence intensity (test concentration not listed). compound autofluorescence counterscreen, microsphere flow cytometry; stronger effect = higher value. 360,000 tested, 3.1% active; in the data active = fluorescence intensity above about 16000; inconclusive = no clear call, values can overlap the other calls
Starred values were filed as active, the others as inactive; ? = inconclusive. Compounds with a hit are over-represented: about 3.5% of the library has one in this group of screens. Cut-off read from the data, not from the text of the source, unless noted: active = inhibition above about 30%; inconclusive = no clear call, values can overlap the other calls; inactive = below that.

SMILES	Anthrax LF prot	BoNT F protease	BoNT-A LC inh2	Autofluor counter
COc1cccc(OCCCN2CCN(S(=O)(=O)c3ccc(NC(C)=O)cc3)CC2)c1	-3	-2	?	20823*
Cc1cc(C(=O)Nc2c(C)n(C)n(-c3ccccc3)c2=O)c2ccccc2n1	5	15	0	3985
FC(F)(F)c1cccc(NC(=S)NCCc2ccccn2)c1	-6	-1	1	21974*
Clc1ccc(OCc2nnc(-c3ccccc3Br)o2)cc1	-6	0	0	16365*
CCCc1cc(Nc2c(C)n(C)n(-c3ccccc3)c2=O)n2c(nc3ccccc32)c1C#N	0	-4	-2	22932*
O=C(CN1C(=O)CSc2ccccc21)Nc1ccccc1C(=O)N1CCOCC1	-1	2	3	22009*
O=C(Nc1nnc([C@H]2C[C@H](O)[C@@H](CO)O2)s1)c1ccc(Oc2ccccc2)cc1	-3	0	0	3574
CC1(Cc2ccc3c(c2)OCO3)C(=O)Nc2c(Cl)ccc(Cl)c21 (stereo unspecified)	-3	-12	-1	3768
O=C(Nc1ccccc1C(=O)NCc1cccnc1)c1ccco1	-1	11	-1	4748
CC1(C)N=C(N)NC(Nc2ccc(Br)cc2)=N1	-2	-3	-2	23628*
Nc1c([N+](=O)[O-])cc2c3c(cccc13)CC2	-7	1	0	4103
CC(Nc1nc(N2CCCCC2)nc2ccccc12)c1ccccc1 (stereo unspecified)	-5	-5	?	21408*
N/C(=N\OC(=O)c1cccc(Br)c1)c1ccc(Br)cc1	-4	-7	0	3015
CC1=C(C(=O)N(C(C)C)C(C)C)CC(CC(=O)NC(c2ccccc2)c2ccccc2)C(=O)N1Cc1ccc(C(C)(C)C)cc1 (stereo unspecified)	-8	-4	0	6012
CC(=O)Nc1ccc(C(=O)NNC(=O)C2C3CCCCC32)cc1 (stereo unspecified)	0	2	2	4047
C[C@H]1CN([C@@H](C)CO)C(=O)c2cc(Br)cnc2O[C@@H]1CN(C)S(=O)(=O)c1ccccc1	-1	-5	0	2993
Fc1ccc(COc2ccccc2CNCc2ccncc2)cc1	-3	-21	-1	2435
CNc1c([N+](=O)[O-])cnn1-c1ccccc1F	3	-3	-1	4313
COc1cccc(NC(=O)C2(C)CCCN(C(C)C)C2)c1 (stereo unspecified)	-4	0	-1	3800
CCOC(=O)C1CCN(C(=O)c2cccc(C(=O)N3CCC(C(=O)OCC)CC3)c2)CC1	2	-3	?	21616*
COc1ccc(Cl)cc1NC(=S)NCc1ccco1	0	-3	-2	23985*
COc1ccc(C(=O)NCc2cccnc2)cc1	1	-3	-2	21373*
COc1cccc(C(=O)N2CCCc3ccccc32)c1	-2	-11	-3	17528*
COC(=O)c1cn(C(=O)c2ccc(C)cc2)c2ccccc12	-2	-4	0	2725
CCCCCCCCCCC(C(=O)O)C1(C(=O)O)CCC(=O)O1 (stereo unspecified)	3	-1	0	5344
SMILES	Anthrax LF prot	BoNT F protease	BoNT-A LC inh2	Autofluor counter
O=C(NCc1ccc2c(c1)OCO2)c1ccc(CN2CCOCC2)cc1	-1	-4	-1	16861*
COc1ccc(N(C(=O)C(C)C)S(=O)(=O)c2ccc(Cl)cc2)cc1	-2	2	0	16342*
COc1ccc(S(=O)(=O)Nc2cccc(NC(C)=O)c2)cc1	-4	-9	-7	17504*
Cc1ccc(-c2cc(-c3ccco3)c3c(N)c(C(=O)NN)oc3n2)cc1	-11	-22	0	4125
COC(=O)[C@]12CCCCC=C1N(CCC1=CCCCC1)C(=O)[C@H](CC(=O)NCc1ccccc1)C2	-11	2	0	5348
CC1Cc2ccccc2N1C(=O)Cc1cccs1 (stereo unspecified)	-3	-8	-7	17722*
Cc1nn(CC(=O)N(CC(C)C)C2CCS(=O)(=O)C2)c(C)c1[N+](=O)[O-] (stereo unspecified)	-9	-8	0	3851
CC(=O)Nc1cccc(-c2ccnc3c2CC(C)(C(=O)Nc2ccc(C(C)C)cc2)O3)c1 (stereo unspecified)	-10	-1	0	3457
CCOC(=O)[C@]12CCCC=C1N(Cc1ccc(Cl)cc1Cl)C(=O)[C@H](CC(=O)NCc1ccc(OC)c(OC)c1)C2	9	4	0	5638
CCCCc1ccc(S(=O)(=O)NC(=O)C2(C)CCN2C(=O)CC2CC2)cc1 (stereo unspecified)	-2	4	0	3624
CC1(C)N=C(N)N=C(N)N1c1ccc(OCC(=O)N2CCOCC2)c(Cl)c1	-7	0	0	3808
CCOCCC(=O)Nc1cc(Cl)ccc1OC	-2	1	1	22752*
c1ccc(Nc2cc(-c3ccccc3)nc3ncnn23)cc1	-4	-5	?	16695*
COc1ccc(S(=O)(=O)NCCC(=O)NCc2ccc(F)cc2)cc1	0	12	10	19366*
CC(C)n1cc(/C=C2/NC(=O)N(c3cccc(Cl)c3)C2=O)c2ccccc21	-2	-7	-1	9444
COc1cccc(/C=C/c2n[nH]c(=O)c(C#N)c2C)c1	-2	4	-1	5982
O=C(O)c1cc(N2C(=O)C3C4C=CC(C4)C3C2=O)ccc1NCc1cccnc1 (stereo unspecified)	-2	-1	0	23049*
O=C1c2ccccc2C(=O)c2c(NCc3cccnc3)cccc21	-9	0	6	8961
Brc1ccccc1OCCCn1cnc2ccccc21	-1	3	1	19986*
Cc1nc2ccccc2cc1C(=O)N/N=C/c1cccs1	1	38*	3	2060
CC1(C(=O)NCc2cccc(Cl)c2)Cc2c(-c3cccc(C(N)=O)c3)ccnc2O1 (stereo unspecified)	-3	-8	0	3004
Cc1ccc(-c2cnn(-c3cccc([N+](=O)[O-])c3)c2N)cc1	-2	0	0	23689*
CCCN(CCC)S(=O)(=O)c1ccc(C(=O)N2CCCc3ccccc32)cc1	-2	0	0	22837*
COc1ccc(C(C(=O)NC2CCCC2)N(C(=O)c2snc(-c3ccc(F)cc3)c2N)c2cccc(F)c2)cc1 (stereo unspecified)	-2	-1	-2	23994*
CCOC(=O)C1=C(C)NC(C)=C(C(=O)OCC)C1C(=O)O	1	-4	?	20924*
SMILES	Anthrax LF prot	BoNT F protease	BoNT-A LC inh2	Autofluor counter
CCCCCc1nc(-c2nonc2N)no1	-6	-22	-3	3362
CC(=O)Nc1cc2c(cc1C(=O)C(C)C)OCCO2	-3	5	-1	3774
C[C@H](O)CNC(=O)c1[nH]cnc1C(=O)N[C@@H](C)c1ccccc1	-2	-6	0	3446
COc1ccc(Cn2c(C)cc3c(c2=O)C(c2cccs2)C(C#N)=C(N)O3)cc1OC (stereo unspecified)	-17	20	15	16938*
CCCN(CCC)CCCNS(=O)(=O)c1ccc2c(c1)oc(=O)n2C	-8	-11	?	23740*
CCN(CC(=O)Nc1cccc(OC)c1)C(=O)C1CC(=O)N(Cc2ccccc2Cl)C1 (stereo unspecified)	1	-6	0	3824
N#Cc1c(N)[nH]c(=S)c(C#N)c1-c1ccccc1	0	3	1	20825*

Source: PubChem
